Assay [1] is described as follows: Confirmatory screen GU Rhodamine qHTS for Zika virus inhibitors qHTS (AID 1347157). Further: nearly all actives have a fitted effect of over 70% in size. Further: potency means the concentration at half of the fitted maximal effect.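 On activity change, negative = inhibition: plate controls were no-inhibitor wells for no effect and no-enzyme wells for full effect.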 The essentials: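 Percent inhibition came from the 15-min rise in Rhodamine110 fluorescence (1.5 microM substrate, ~15% conversion), normalized to no-inhibitor and no-enzyme wells and Hill-fitted. Unlinked protease, 25 nM, pH 8.0 Tris buffer; compounds up to 114 microM, 15-min preincubation.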
A general note: Quantitative high-throughput screening tests each substance at several concentrations.

The nature of assay [2]: Confirmatory screen NINDS Rhodamine qHTS for Zika virus inhibitors (AID 1347161). Further: nearly all actives have a fitted effect of over 60% in size. Further: potency means the concentration at half of the fitted maximal effect.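 On activity change, negative = inhibition: purified Zika NS2B-NS3 protease with linked NS2B cofactor domain and Rhodamine110 peptide substrate; plate controls were no-inhibitor control for no effect and no-enzyme control for full effect.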 The procedure, abridged:
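Single-chain NS2B-NS3 protease, 25 nM, pH 8.0; compounds preincubated 15 min. Activity: Rhodamine110 release from 1.5 microM substrate over 15 min, room temperature, data fitted to 4-parameter Hill.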

A short description of assay [3]: Tertiary RLuc qRT-PCR qHTS assay for Zika virus inhibitors (AID 1347169). Further: top concentration of the series differs between compounds; on the % scale 0 is the no-effect control and ±100 the full control effect; nearly all actives have a fitted effect of over 55% in size. The essentials:
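Orthogonal cell-based readout: luminescence measured 1-1.5 hrs after adding live-cell Renilla substrate to Vero cells that had been infected with ZIKV-RLuc (MOI 1-2) post-compound, incubated 48-72 hrs at 37 degrees C.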
For orientation: Quantitative PCR measures a nucleic acid by following its amplification.

The target in assay [4] is Cytochrome P450 3A4 (Homo sapiens) (UniProt P08684). The experiment in a line: qHTS Assay for Inhibitors and Substrates of Cytochrome P450 3A4 (AID 884). Further: on the % scale 0 is the no-effect control and ±100 the full control effect; nearly all actives have a fitted effect of over 50% in size. The procedure, abridged: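 20 nM human CYP3A4 with 25 uM Luciferin-PPXE (at KM) in 200 mM KPO4, preincubated 10 min with compound; NADPH regeneration started a 60 min RT reaction. Luciferin detected by luminescence, normalized to 57 uM ketoconazole as full inhibition.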
Sequence of Cytochrome P450 3A4 (Homo sapiens) (P08684 whole entry, looked up): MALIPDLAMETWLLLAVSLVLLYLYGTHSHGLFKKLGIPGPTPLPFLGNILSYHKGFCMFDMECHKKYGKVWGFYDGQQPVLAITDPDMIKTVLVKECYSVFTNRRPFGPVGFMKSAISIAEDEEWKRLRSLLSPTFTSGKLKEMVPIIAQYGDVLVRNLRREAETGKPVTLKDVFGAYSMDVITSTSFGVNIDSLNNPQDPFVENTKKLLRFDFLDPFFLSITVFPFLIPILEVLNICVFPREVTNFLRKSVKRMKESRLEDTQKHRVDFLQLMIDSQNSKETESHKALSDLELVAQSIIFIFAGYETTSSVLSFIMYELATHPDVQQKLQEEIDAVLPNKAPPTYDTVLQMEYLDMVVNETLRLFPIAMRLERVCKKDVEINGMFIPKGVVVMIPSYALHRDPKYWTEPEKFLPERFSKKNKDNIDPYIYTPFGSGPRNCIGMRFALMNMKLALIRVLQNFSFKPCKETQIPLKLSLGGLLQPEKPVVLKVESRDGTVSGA

Assay [5] in a line: Confirmation and Secondary Assay for Modulators of Hemoglobin Beta Chain Splicing at IVS2 654 locus (AID 910).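 Further: HeLa cells stably carrying EGFP split by mutant beta-globin IVS2-654 intron; per-well total GFP intensity by laser scanning cytometry after 2-day treatment; % of control where 0% means no effect.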 The essentials:
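Readout: per-well total peak green fluorescence (488 nm ex, 500–520 nm em) from objects 5–250 µm, reflecting correct splicing of an EGFP-654 reporter. Compounds were applied for 2 days at 37 °C to overnight-plated HeLa EGFP-654 cells; controls were DMSO and 500 nM IVS2-654 PNA.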

Assay [6] can be described thus: Confirmation and Secondary Assay for Modulators of Hemoglobin Beta Chain Splicing at IVS2 705 locus (AID 930).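 Further: HeLa cells stably expressing the EGFP-705 splicing reporter; GFP fluorescence per well restored by corrected splicing of the IVS2-705 intron in EGFP; % of control where 0% means no effect.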 The procedure, abridged: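 HeLa EGFP-705 reporter; 500 cells/well, o/n 37C 5% CO2; cpd 2 d; 488 ex/500-520 em laser scan; total peak GFP intensity/well. Ref: 500 nM […] antisense PNA.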
Assay [7] can be described thus: qHTS Assay for Lipid Storage Modulators (AID 1519; calls by dose curve; on activity change, negative = inhibition: on the % scale 0 is the no-effect control and ±100 the full control effect). The settings on record: Drosophila S3 cells, BODIPY lipid droplet/cell ratio, laser cytometry, cells loaded with oleic acid. The essentials: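 Cells seeded at 5,000 per well were treated with compounds over a concentration series and loaded with oleic acid (400 uM, as added). Lipid droplet fluorescence (488 nm excitation, 500-530 nm channel) was read by laser-scanning cytometry and normalized to 20 uM Triacsin C.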

Assay [8] has as its target Ubiquitin carboxyl-terminal hydrolase 1 (Homo sapiens) (UniProt O94782). The experiment in a line: Inhibitors of USP1/UAF1: Pilot qHTS (AID 504865). Further: potency means the concentration at half of the fitted maximal effect; nearly all actives have a fitted effect of over 35% in size. The procedure, abridged:
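Deubiquitinase activity followed as kinetic rhodamine fluorescence release from 150 nM Ub-Rho. 1 nM USP1/UAF1 with compound, after 15 min room-temperature preincubation, in HEPES pH 7.8 buffer containing TCEP, EDTA, BSA and Tween-20.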

Assay [9] is described as follows: ZIKV-mCherry secondary qHTS for Zika virus inhibitors (AID 1347158). Further: top concentration of the series differs between compounds. The essentials: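 Vero cells, 5,000/well, plated overnight at 37 °C, then compound added and infected with recombinant ZIKV-mCherry at MOI 1 for 48-72 h. PFA-fixed, Hoechst nuclear stain, high-content imaging; cells with mCherry intensity above 450 RFU scored infected, reported as percent infection.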

In assay [10] the test system is Zika virus NS2B-NS3 protease (linked). Description: 384 well plate NINDS AMC confirmatory qHTS for Zika virus inhibitors (AID 1347163). Further: potency means the concentration at half of the fitted maximal effect; nearly all actives have a fitted effect of over 50% in size. The essentials: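 Linked protease 5/30/60 nM final; cpds up to 1 mM final, ~15 min preinc. Substrate Ac-VKTGKR-AMC 30 microM final. RT, dark, 25 min; FI ex 355/em 460; normalized to no-enzyme/no-inhibitor ctrls.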
Assay [11] relates to Zika virus NS2B-NS3 protease (linked construct). Description: 384 well plate NINDS Rhodamine confirmatory qHTS for Zika virus inhibitors (AID 1347164).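 Further: fluorescence from protease cleavage of Ac-LKRR-rhodamine 110 substrate; top concentration of the series differs between compounds; plate controls were no-inhibitor control for no effect and no-enzyme control for full effect; nearly all actives have a fitted effect of over 65% in size.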 The essentials: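 Fluorescence at 485/538 nm was measured 25 minutes after adding 10 microM Ac-LKRR-Rd substrate, in the dark at room temperature. The protease (5, 30 or 60 nM final) had been preincubated ~15 minutes with compound; aprotinin as control.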

In assay [12] the target is Calcium and integrin-binding protein 1 (Homo sapiens) (UniProt Q99828). Description: Primary qHTS for Identification of Calcium Integrin Binding Protein 1 (CIB1) Competitor (AID 1508620).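 Further: GST tagged CIB1 binding a fluorescein labelled alphaIIb integrin peptide tracer; top concentration of the series differs between compounds; on the % scale 0 is the no-effect control and ±100 the full control effect.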 The procedure, abridged: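 CIB1-GST (1 uM final) and compound incubated 15 min at room temperature before adding FITC-alphaIIb peptide tracer (100 nM final). Competition for binding read by fluorescence polarization (ex 480, em 540) after another 15 min at room temperature.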
Sequence of Calcium and integrin-binding protein 1 (Homo sapiens) (Q99828 whole entry, looked up): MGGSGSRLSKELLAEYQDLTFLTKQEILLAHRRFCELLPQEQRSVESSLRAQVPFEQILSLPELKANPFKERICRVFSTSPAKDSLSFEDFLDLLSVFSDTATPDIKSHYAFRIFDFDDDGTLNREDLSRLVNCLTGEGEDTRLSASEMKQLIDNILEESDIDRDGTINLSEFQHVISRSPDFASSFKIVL

Assay [13] concerns the target Cytochrome P450 2D6 (Homo sapiens) (UniProt P10635). Description: Cytochrome P450 family 2 subfamily D member 6 (CYP2D6) small molecule antagonists: luciferase biochemical (cell-free) qHTS assay (AID 1645840; active means well fitted curve in the direction sought with a large enough effect in the repeat runs; an effect the other way counts as inactive or inconclusive; further: potency means the concentration at half of the fitted maximal effect; nearly all actives have a fitted effect of over 55% in size). The procedure, abridged:
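P450-Glo luminescent screen: recombinant CYP2D6 enzyme–proluciferin substrate mix preincubated with compound 10 min at room temperature, then NADPH regeneration added for 1 h at room temperature. Detection reagent added for 20 min; luciferin light read as relative luminescence units.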

In assay [14] the target is Cytochrome P450 2C9 (Homo sapiens) (UniProt P11712). Description: Cytochrome P450 family 2 subfamily C member 9 (CYP2C9) small molecule antagonists: luciferase biochemical (cell-free) qHTS assay (AID 1645842; active means well fitted curve in the direction sought with a large enough effect in the repeat runs; an effect the other way counts as inactive or inconclusive; further: potency means the concentration at half of the fitted maximal effect; nearly all actives have a fitted effect of over 55% in size). The procedure, abridged:
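Luminescence, after 20 min with luciferin detection reagent, reflected CYP2C9 turnover during a 1 h NADPH-driven reaction at 37C. Enzyme-substrate mix contained 0.4% bovine serum albumin and was preincubated with compound 10 min at room temperature.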

Records with an inconclusive call do not appear. Active and inactive are the calls of the source. Unless noted, the call rests on the fitted dose curve; in most records, active means well fitted curve in the direction sought with a large enough effect; inconclusive means small, poorly fitted or top-dose-only effect, or another doubt; inactive means no such curve, though single readings can be large; an effect the other way counts as inactive or inconclusive.

Sequence of Cytochrome P450 2C9 (Homo sapiens) (P11712 whole entry, looked up): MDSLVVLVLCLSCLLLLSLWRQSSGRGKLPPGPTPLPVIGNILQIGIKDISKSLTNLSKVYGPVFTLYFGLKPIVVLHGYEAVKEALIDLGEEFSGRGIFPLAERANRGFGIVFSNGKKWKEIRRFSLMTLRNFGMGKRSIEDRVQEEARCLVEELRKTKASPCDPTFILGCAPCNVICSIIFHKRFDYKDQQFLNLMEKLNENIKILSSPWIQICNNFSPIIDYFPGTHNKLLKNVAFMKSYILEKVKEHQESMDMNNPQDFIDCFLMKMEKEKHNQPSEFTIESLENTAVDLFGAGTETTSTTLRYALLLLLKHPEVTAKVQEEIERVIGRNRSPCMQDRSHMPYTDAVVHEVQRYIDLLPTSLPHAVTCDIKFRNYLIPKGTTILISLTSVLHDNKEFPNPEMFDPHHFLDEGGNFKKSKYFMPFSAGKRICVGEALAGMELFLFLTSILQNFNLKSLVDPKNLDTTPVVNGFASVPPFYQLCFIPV
Sequence of Ubiquitin carboxyl-terminal hydrolase 1 (Homo sapiens) (O94782 whole entry, looked up): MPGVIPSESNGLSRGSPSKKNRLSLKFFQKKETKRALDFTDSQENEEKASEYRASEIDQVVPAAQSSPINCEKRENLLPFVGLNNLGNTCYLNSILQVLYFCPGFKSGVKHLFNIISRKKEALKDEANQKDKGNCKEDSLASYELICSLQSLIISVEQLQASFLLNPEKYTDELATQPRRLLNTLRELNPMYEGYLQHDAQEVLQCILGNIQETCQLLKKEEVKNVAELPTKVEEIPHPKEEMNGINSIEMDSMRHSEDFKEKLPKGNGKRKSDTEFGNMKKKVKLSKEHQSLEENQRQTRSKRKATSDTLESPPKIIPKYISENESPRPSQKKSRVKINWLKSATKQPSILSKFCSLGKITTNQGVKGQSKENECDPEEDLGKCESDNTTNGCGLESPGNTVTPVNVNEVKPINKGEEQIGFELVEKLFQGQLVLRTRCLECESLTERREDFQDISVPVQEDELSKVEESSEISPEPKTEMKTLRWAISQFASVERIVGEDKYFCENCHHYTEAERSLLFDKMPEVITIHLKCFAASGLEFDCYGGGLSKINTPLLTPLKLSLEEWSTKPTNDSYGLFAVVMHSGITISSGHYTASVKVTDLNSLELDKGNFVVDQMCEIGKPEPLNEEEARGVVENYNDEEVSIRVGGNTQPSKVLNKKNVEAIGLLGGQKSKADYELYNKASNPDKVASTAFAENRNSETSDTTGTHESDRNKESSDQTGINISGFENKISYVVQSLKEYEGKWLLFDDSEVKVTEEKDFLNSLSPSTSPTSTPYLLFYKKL
Sequence of Cytochrome P450 2D6 (Homo sapiens) (P10635 whole entry, looked up): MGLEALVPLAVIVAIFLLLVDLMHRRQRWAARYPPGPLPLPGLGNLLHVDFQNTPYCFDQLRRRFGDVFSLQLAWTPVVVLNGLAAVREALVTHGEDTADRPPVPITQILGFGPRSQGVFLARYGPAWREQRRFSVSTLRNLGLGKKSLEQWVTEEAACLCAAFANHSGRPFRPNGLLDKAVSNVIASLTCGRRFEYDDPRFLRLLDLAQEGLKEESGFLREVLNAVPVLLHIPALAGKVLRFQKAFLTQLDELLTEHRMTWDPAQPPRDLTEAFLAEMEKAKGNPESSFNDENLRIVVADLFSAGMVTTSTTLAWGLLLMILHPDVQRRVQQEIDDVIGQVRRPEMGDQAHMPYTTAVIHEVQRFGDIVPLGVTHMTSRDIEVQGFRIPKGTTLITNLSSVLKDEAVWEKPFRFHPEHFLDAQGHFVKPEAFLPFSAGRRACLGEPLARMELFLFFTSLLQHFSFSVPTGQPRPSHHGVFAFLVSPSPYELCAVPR

`N#C/C(=C\c1ccc(-c2cc(Cl)ccc2Cl)o1)C(=O)Nc1ccccc1C(=O)O`: the Potency was 3.16 µM (active) in assay [1] and 6.31 µM (active) in assay [2]. For the same molecule, the Potency result in assay [3] is “inactive”.

`O=C(CNC(=O)c1ccccc1F)OCc1cc(=O)n2nc(C3CCCCC3)sc2n1`: the Potency entry in [1], in [2] and in [3] was “inactive” each time.

Consider `O=C(OC1Cc2c(O)cc(O)cc2OC1c1cc(O)c(O)c(O)c1-c1c(C2Oc3cc(O)cc(O)c3CC2OC(=O)c2cc(O)c(O)c(O)c2)cc(O)c(O)c1O)c1cc(O)c(O)c(O)c1` (stereo not given), for which the Potency result in assay [4], in assay [9] and in assay [11] was “inactive” each time. The molecule was called inactive in assay [5] and in assay [6]. Further, in [7] (at 57.5 µM (top of the series)), the activity change, negative = inhibition was 6.84% (inactive). Also, the max response was determined as 16.9% in assay [7] (measured here: cell count channel max response) and 25.4% in assay [7] (measured here: lipid channel max response). Besides, the Potency was 50.1 µM (active) in assay [8], 20 µM (active) in assay [2] and 20 µM (active) in [10].

Turning to `O=C(Nc1ccc(C(=O)OCc2cc(=O)n3nc(C4CC4)sc3n2)cc1)c1ccc(F)cc1`, the Potency result in assay [1], in [2] and in [3] was “inactive” each time.

For the molecule `COc1ccc(S(=O)(=O)c2cc(NS(=O)(=O)c3ccc(Cl)cc3)c(C)c(C)c2O)cc1`, the Potency entry in [1], in assay [2] and in assay [3] was “inactive” each time.

As to `CCOC(=O)c1ccc(NC(=O)Cn2nnc(-c3ccc(C(F)(F)F)cc3)n2)cc1`, the Potency entry in assay [1] and in assay [3] was “inactive” in each case.

As for `CCOC(=O)c1ccccc1NC(=O)CSc1ccc(-c2sc(-c3ccccc3)nc2C)nn1`, the Potency entry in assay [1], in assay [2] and in [3] was “inactive” throughout.

On to `COc1ccc(S(=O)(=O)c2c(O)c(C)cc(NS(=O)(=O)c3ccc(Cl)cc3)c2C(C)C)cc1`, for which the Potency entry in assay [1] and in assay [3] was “inactive” each time.

For `O=C(OCC#CCSc1nnc(-c2cccc3ccccc23)o1)c1ccc(F)cc1F`, the Potency entry in assay [1], in assay [2] and in [3] was “inactive” throughout. The outcome in assay [12] was inactive.

On to `O=C(Nc1ccccc1C(F)(F)F)c1ccc2oc(=O)c(S(=O)(=O)c3ccc(F)cc3)cc2c1`, for which the Potency entry in assay [1], in assay [2] and in [3] was “inactive” in each case.

Consider `O=C(Nc1ccc(C(=O)OCc2cc(=O)n3nc(C4CC4)sc3n2)cc1)c1ccccc1`, for which the Potency entry in assay [1] and in assay [3] was “inactive” each time.

For the molecule `COc1ccc(Nc2nnc(-c3ccc(C)c(S(=O)(=O)NCc4nc5ccccc5[nH]4)c3)c3ccccc23)cc1`, in assay [1], the Potency entry was “inactive”. For the same molecule, the Potency was 4.25 µM (active) in assay [13] and 7.56 µM (active) in assay [14].

In the case of `O=C(Nc1ccccc1C(=O)OCc1cc(=O)n2c3c(sc2n1)CCCC3)c1ccc(Cl)cc1`, the Potency entry in assay [1] and in assay [3] was “inactive” in each case.

For the molecule `O=C(CSc1nnc(-c2cccc([S+](=O)([O-])NC3CCCC3)c2)n1-c1ccc(F)cc1)Nc1ccc(C(=O)O)cc1`, the Potency entry in [1], in [2] and in [3] was “inactive” each time.

In the case of `CCOc1ccc(C(=O)Nc2ccccc2C(=O)OCc2cc(=O)n3nc(C4CC4)sc3n2)cc1`, the Potency entry in assay [1], in [2] and in assay [3] was “inactive” throughout.

The record behind these values is PubChem BioAssay (NCATS).
